Assay outcomes from PubChem.
An excerpt weighted towards active compounds, which were near 19% of everything screened.
HT1080 IDH1KD tx = qHTS for induction of synthetic lethality in tumor cells producing 2HG: qHTS for the HT-1080-IDH1KD cell line; HT-1080 IDH1 knockdown viability, ATP luminescence, 48 h; Potency, µM (doses to about 46.1 µM), inactives show at the highest dose activity, negative = toxicity, actives largely listed as cytotoxic; hit rate 2% among 360,000; AID 686971, 2013;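 further: potency means the concentration at half of the fitted maximal effect; 0% = DMSO wells and -100% = cell-free medium wells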
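Luminescent ATP read-out (CellTiter-Glo, 10 min at room temperature) after 48 h compound exposure at 37 °C gave viability of IDH1-knockdown HT-1080 cells. Activity was normalised to DMSO and cell-free wells, then fitted as concentration-response curves.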
IL-1B inflam inh = qHTS for Inhibitors of Inflammasome Signaling: IL-1-beta AlphaLISA Primary Screen | THP-1 LPS/ATP IL-1B secretion, AlphaLISA, 16 h; active compounds read low | activity change, % at 57.5 µM | hit rate 4.7% among 360,000 | AID 743279, 2014; in the data active means activity change below about -50%; inconclusive means mostly about -30% to -49%
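Secreted IL-1B measured by AlphaLISA bead assay after 16 h compound exposure of THP-1 cells; compounds (final up to 57.5 uM) added 1 h before LPS (250 ng/mL) and ATP (1.25 mM) stimulation; lower signal means less secretion.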
HT1080-NT tox = qHTS for induction of synthetic lethality in tumor cells producing 2HG: qHTS for the HT-1080-NT fibrosarcoma cell line. HT-1080-NT fibrosarcoma viability, CellTiter-Glo ATP luminescence, 48 h. Potency, µM (top dose mostly 46.1 µM), for the others: at the top dose activity, negative = less viability, usual class: cytotoxic. hit rate 1.6% among 360,000. AID 686970, 2013;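 further: NT is the 2HG producing partner of a matched IDH1 knockdown line; potency means the concentration at half of the fitted maximal effect; 0% = DMSO-treated cells and -100% = media-only wells without cells; nearly all actives have a fitted effect of over 55% in size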
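Read-out is CellTiter-Glo luminescence after 10 minutes at room temperature, following 48 hours' compound treatment of HT-1080-NT cells (750 cells/well, RPMI, 5% FBS, 37 degrees C).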
TDP1 cell noCPT = qHTS for Inhibitors of human tyrosyl-DNA phosphodiesterase 1 (TDP1): qHTS in cells in absence of CPT; DT40 Tdp1-/- hTDP1 cells, no CPT, ATP luminescence, 48 h; Potency, µM (series often up to 46.2 µM), without a hit: at the top dose activity change, negative = growth inhibition, actives largely listed as inhibitors; hit rate 15% among 420,000; further: potency means the concentration at half of the fitted maximal effect; nearly all actives have a fitted effect of over 55% in size
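Chicken DT40 Tdp1-/- cells stably complemented with human TDP1 were seeded at 400 cells/well with DMSO in place of 20 nM camptothecin. After compound pinning, cells grew at least 48 hr at 37 °C; viability read by CellTiter-Glo luminescence.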
DT40 TDP1 CPT = qHTS for Inhibitors of human tyrosyl-DNA phosphodiesterase 1 (TDP1): qHTS in cells in presence of CPT. chicken DT40 Tdp1-/-;hTDP1 cells + 20 nM CPT, ATP luminescence, 48 h. AID 686979, 2013. Potency, µM (doses to about 46.2 µM), for the others: at the highest dose activity change, negative = growth inhibition, actives largely listed as inhibitors. hit rate 12% among 420,000; further: potency means the concentration at half of the fitted maximal effect; nearly all actives have a fitted effect of over 55% in size
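Cell growth measured by CellTiter-Glo luminescence after a minimum 48 h, 37 C compound exposure with 20 nM CPT in Tdp1-knockout DT40 cells stably expressing hTDP1, seeded 400/well; qHTS titration format.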
ELG1 DNA repair = qHTS screen for small molecules that inhibit ELG1-dependent DNA repair in human embryonic kidney (HEK293T) cells expressing luciferase-tagged ELG1. Potency, µM (titrated, usually from 46.1 µM), for inactives: at the top dose activity change, negative = inhibition, actives largely listed as inhibitors. hit rate 2.3% among 330,000. HEK293T ELG1-luciferase reporter, luminescence, 16 h; DNA damage induced by 5-fluorouridine; further: potency means the concentration at half of the fitted maximal effect; nearly all actives have a fitted effect of over 55% in size
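Cells (2,000 per well) received 5-fluorouridine plus test compound or DMSO and were incubated 16 hr at 37 °C, 5% CO2. Luciferase activity was read by luminescence 30 min after ONE-Glo addition; signal suppression marked inhibition of damage-induced ELG1 function.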
* = called active by the depositor; ? = inconclusive; . = not tested or not shown. Unless noted, the call rests on the fitted dose curve; in most records, active means well fitted curve in the direction sought with a large enough effect; inconclusive means small, poorly fitted or top-dose-only effect, or another doubt; inactive means no such curve, though single readings can be large; an effect the other way counts as inactive or inconclusive. Unless noted, on the % scale 0 is the no-effect control and ±100 the full control effect.

SMILES	HT1080 IDH1KD tx	IL-1B inflam inh	HT1080-NT tox	TDP1 cell noCPT	DT40 TDP1 CPT	ELG1 DNA repair
CC(C)(C)C(=O)Nc1cc(S(=O)(=O)Nc2ccc(Cl)cc2)ccc1Cl	-15%	11	-7%	23µM*	18µM*	-2%
O=C(CSc1nc(O)c(C2CCCCC2)c(=O)[nH]1)Nc1ccccc1Cl	8%	0	12%	-6%	1%	1%
COc1ccc(N(CC(=O)NCc2ccccc2Cl)S(=O)(=O)c2c(C)[nH]c(=O)[nH]c2=O)cc1	.	.	.	-13%	-1%	.
Cc1ccc(-n2nnnc2CNC(=O)c2ccccc2F)cc1C	.	.	.	-12%	-2%	.
O=C(Nc1ccccc1C(=O)NCc1ccco1)Nc1cccc2ccccc12	?	?	?	12µM*	21µM*	5%
CCOC1=C2[C@H](c3ccc(CC)cc3)N(S(=O)(=O)c3ccc(C)cc3)C[C@H]2C(C#N)(C#N)C(C#N)(C#N)C1	-10%	-76*	-4%	3.3µM*	3.7µM*	.
O=C(CSc1nc2ccccc2s1)N/N=C/c1ccc(C(=O)O)cc1	1%	15	0%	?	-9%	16%
Cc1ccc(S(=O)(=O)Nc2ccc(NC(=O)Nc3cccc(C(F)(F)F)c3)cc2)cc1	?	-97*	?	?	18µM*	?
O=C(Nc1nnc(S(=O)(=O)N2CCCC2)s1)c1cccc([N+](=O)[O-])c1	-7%	0	-8%	-6%	-24%	?
CC(NC(=O)c1sc2ccccc2c1Cl)C1CCCO1 (centres undefined)	12%	-10	16%	?	21µM*	?
Cc1cccc(C)c1OCC(=O)Nc1cccc(-c2nnc(-c3ccccc3)o2)c1	-9%	-3	-3%	16µM*	18µM*	?
COc1ccc(C(=O)Nc2ccc(NC(C)=O)cc2)cc1S(=O)(=O)N1CCCCC1C (centres undefined)	?	12	?	?	?	12%
COCCNC(=O)c1ccc(-c2cn[nH]c2)c2ccoc12	-2%	3	-1%	-3%	?	.
C[C@@H]1CN([C@H](C)CO)C(=O)CCCn2cc(nn2)CO[C@H]1CN(C)C(=O)Nc1ccc(F)cc1	-12%	-7	-9%	1%	-3%	.
O=C(NCC(=O)N(c1cccnc1)C(C(=O)NC1CCCC1)c1ccccc1F)c1ccco1 (centres undefined)	13%	8	16%	-27%	-13%	16%
Cc1cccc(NC(=O)c2c(NC(=O)c3ccco3)sc3c2CCC(C(C)(C)C)C3)c1 (centres undefined)	.	.	.	-2%	5%	.
c1ccc(-c2cc(-c3nnc4n3N=C(c3ccc5ccccc5c3)CS4)[nH]n2)cc1	18µM*	-64*	?	?	?	?
COc1ccc(S(=O)(=O)N2CCCN(Cc3cccc(F)c3)CC2)cc1	-20%	-14	-13%	?	21µM*	-3%
COc1cccc(CCc2ccccc2OCC(CN(C)C)OC(=O)CCC(=O)O)c1 (centres undefined)	.	.	.	11µM*	16µM*	.
CC(=O)Nc1ccc(S(=O)(=O)N(Cc2ccccc2)Cc2ccccc2)cc1	.	.	.	16µM*	?	.
COc1cc(C(CC(=O)NCc2ccc(F)cc2)N2Cc3ccccc3C2=O)cc(OC)c1OC (centres undefined)	.	.	.	16µM*	?	.
CN(c1ccccc1)S(=O)(=O)c1ccc(C(=O)Nc2ncccc2O)cc1	1%	-1	-3%	?	?	0%
CCOc1ccc(C(=O)N2CCc3cc(OC)c(OC)cc3C2)cc1OCC	?	-3	-10%	29µM*	?	?
Cc1c(O)c2c(c(C(=O)/C=C/c3ccccc3)c1O)OC(C)(C)C=C2	.	.	.	11µM*	?	.
CCCCCCn1c(=O)c(C(=O)N/N=C/c2cccc(F)c2)c(O)c2ccccc21	9%	-2	10%	1µM*	0.92µM*	?
SMILES	HT1080 IDH1KD tx	IL-1B inflam inh	HT1080-NT tox	TDP1 cell noCPT	DT40 TDP1 CPT	ELG1 DNA repair
COc1ccc(-c2nnn(CC(=O)N3CCN(c4ccc(F)cc4)CC3)n2)cc1	-2%	-12	7%	15%	-5%	10%
O=C(NCCCN1CCOCC1)C(=O)N/N=C/c1ccccc1O	-10%	29	-7%	?	?	?
Cc1ccc2nc(-c3ccc(C)o3)c(Nc3ccc(Cl)cc3)n2c1	4%	.	25%	?	?	.
CC1(C(=O)NS(=O)(=O)c2ccc(C#N)cc2)CCN1C(=O)Cc1ccsc1 (centres undefined)	15%	15	22%	-11%	-15%	.
Cc1cc(O)c(C=O)c2c1C(=O)Oc1c(COC(=O)/C=C/C(=O)O)c(O)c(C(=O)O)c(C)c1O2	.	.	.	-16%	-5%	.
O=C(Nc1cccc(F)c1)[C@H](CSCc1ccccc1)N1Cc2ccccc2C1=O	.	.	.	?	-8%	.
Cc1ccc(-c2nc(NCCN(C)C)c3ccccc3n2)cc1	21µM*	-95*	?	?	-17%	?
COc1cc(C(CCN2CCCC(C)C2)c2c(OC)cc(OC)c3c2OC(=O)CC3c2ccc(N(C)C)cc2)cc(OC)c1OC (centres undefined)	-1%	-111*	-3%	?	?	5%
[O-][n+]1onc2c1CCc1c-2nn(-c2ccccc2Cl)[n+]1[O-]	11µM*	-74*	?	15µM*	13µM*	?
Cc1cc(NC(=O)CSc2ccc(-c3nc4cc(C)c(C)cc4[nH]3)cn2)no1	?	95	-22%	?	?	?
CSc1ncccc1C(=O)Nc1ccc(S(=O)(=O)N2CCCC2)cc1	0%	-12	-7%	-10%	-3%	-9%
CN1CCN(/N=C/c2ccc(-c3ccc([N+](=O)[O-])cc3Cl)o2)CC1	?	-81*	?	?	-13%	10%
O=C(Nc1ccccc1[N+](=O)[O-])c1csnn1	.	.	.	1%	-1%	.
O=C(CCNC(=O)c1ccccc1)NCCc1ccc(Cl)cc1	-1%	2	-2%	-12%	-25%	-13%
COC(=O)c1ccc(Cl)c(NC(=O)NC23CC4CC(CC(C4)C2)C3)c1	-9%	-14	-26%	18µM*	23µM*	21µM*
CCOC(=O)CSc1nc2cc(C(=O)N3CCC(C(N)=O)CC3)ccc2c(=O)n1C1CCCCC1	5%	-5	0%	-11%	-2%	?
CCCN(CCC)CC(O)Cn1cc(/C=C/C(=O)c2ccc(Br)cc2)c2ccccc21 (centres undefined)	.	.	.	4.6µM*	3.3µM*	.
